PubChem BioAssay (NCATS)
Records with an inconclusive call do not appear. Where a call stands in place of a potency, no number is given. The source made the active and inactive calls. Unless noted, the call rests on the fitted dose curve; in most records, active means well fitted curve in the direction sought with a large enough effect; inconclusive means small, poorly fitted or top-dose-only effect, or another doubt; inactive means no such curve, though single readings can be large; an effect the other way counts as inactive or inconclusive.

Tests used:
[1] = Nrf2 qHTS screen for inhibitors: Validation (AID 493153; active means well fitted inhibition curve with a large enough effect in the main read-out, with a control signal flat, not every such curve was filed as active; further: potency means the concentration at half of the fitted maximal effect); settings: Potency: luciferase luminescence; viability change: measured here: cytotoxicity max response
How it was run: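 Dose-response validation uses reporter A549 cells with firefly luciferase under an antioxidant response element. Compounds stay on cells 18-24 h at 37°C, and luminescence indicates Nrf2-driven transcription.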

[2] = qHTS for Inhibitors of Cell Surface uPA Generation: Validation Assay (AID 493164);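 further: RAW 264.7 macrophage cells exposed to compound for 18 h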
How it was run: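 RAW 264.7, 4000 cells/well, o/n plating; cpd 7-pt 1:5 dilution 2.45 nM–38.3 uM final; 18 h, 37 C/5% CO2; ATP-Lite, 5 s luminescence exposure.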

[3] = biological target: Galactokinase (Homo sapiens) (UniProt P51570); experiment: qHTS Validation Assay for Inhibitors of Human Galactokinase (GALK) (AID 493189)
Chain of Galactokinase (Homo sapiens) (P51570 whole entry, looked up): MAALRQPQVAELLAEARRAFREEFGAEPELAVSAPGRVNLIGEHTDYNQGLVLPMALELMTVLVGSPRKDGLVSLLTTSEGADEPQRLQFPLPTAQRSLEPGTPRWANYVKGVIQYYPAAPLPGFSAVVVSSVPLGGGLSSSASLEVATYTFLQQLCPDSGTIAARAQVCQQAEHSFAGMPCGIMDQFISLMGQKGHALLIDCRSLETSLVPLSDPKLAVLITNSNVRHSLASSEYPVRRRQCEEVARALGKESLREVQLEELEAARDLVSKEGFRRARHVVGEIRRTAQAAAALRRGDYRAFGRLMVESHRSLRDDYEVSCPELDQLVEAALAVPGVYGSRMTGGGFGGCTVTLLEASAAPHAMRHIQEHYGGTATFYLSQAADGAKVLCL
How it was run: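 GALK (5 nM) with 35 uM ATP and 100 uM galactose in HEPES pH 8.0 with MgCl2, NaCl, DTT and BSA. Reaction ran 1 h at room temperature. Residual ATP read by Kinase-Glo Plus luminescence.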

[4] = Validation screen for small molecules that induce DNA re-replication in SW480 colon adenocarcinoma cells (AID 504364)
How it was run: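 Cells are treated 48 hr with test compound, stained 40 min with Hoechst at 37 C, and scanned for nuclear fluorescence; compounds inducing re-replication increase nuclei with elevated intensity.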

[5] = biological target: Peptidyl-prolyl cis-trans isomerase NIMA-interacting 1 (Homo sapiens) (UniProt Q13526); experiment: qHTS Validation Assay to Find Inhibitors of Pin1 (AID 504536; active means well fitted inhibition curve with a large enough effect in the polarisation, with a control signal flat, not every such curve was filed as active; the % refers to the polarisation)
Chain of Peptidyl-prolyl cis-trans isomerase NIMA-interacting 1 (Homo sapiens) (Q13526 whole entry, looked up): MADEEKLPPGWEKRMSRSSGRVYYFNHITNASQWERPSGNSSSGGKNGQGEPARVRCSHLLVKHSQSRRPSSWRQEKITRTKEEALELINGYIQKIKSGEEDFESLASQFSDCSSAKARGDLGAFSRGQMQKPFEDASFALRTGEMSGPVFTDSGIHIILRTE
How it was run: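 Fluorescence polarization competition: compounds (titration) displace HiFluor-488-labeled Pin1-1b peptide from Pin1 (0.3 uM final) in pH 7.5 HEPES buffer with DTT, 10 min at room temperature; %Activity normalized to no-enzyme wells, curves fitted.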

[6] = biological target: Phosphoglycerate kinase, glycosomal (Trypanosoma brucei brucei) (UniProt P07378); experiment: qHTS Validation Assay to Find Inhibitors of Phosphoglycerate Kinase (AID 504547)
Chain of Phosphoglycerate kinase, glycosomal (Trypanosoma brucei brucei) (P07378 whole entry, looked up): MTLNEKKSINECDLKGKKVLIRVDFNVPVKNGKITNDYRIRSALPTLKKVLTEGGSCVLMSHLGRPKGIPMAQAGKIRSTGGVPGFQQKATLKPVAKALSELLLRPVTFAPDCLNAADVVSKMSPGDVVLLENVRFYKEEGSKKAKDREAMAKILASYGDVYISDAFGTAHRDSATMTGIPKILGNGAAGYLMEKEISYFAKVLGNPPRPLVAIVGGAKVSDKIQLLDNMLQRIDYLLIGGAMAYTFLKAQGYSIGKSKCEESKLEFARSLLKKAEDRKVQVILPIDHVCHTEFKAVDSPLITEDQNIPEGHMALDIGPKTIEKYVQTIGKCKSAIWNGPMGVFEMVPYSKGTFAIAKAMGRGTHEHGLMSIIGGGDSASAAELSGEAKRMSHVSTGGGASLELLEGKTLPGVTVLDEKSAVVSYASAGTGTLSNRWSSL
How it was run: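 PGK activity was coupled to GAPDH (100nM final), which generates the unstable substrate 1,3-bisphosphoglycerate in-well. Reactions ran 60 minutes at room temperature in 100mM TEA pH 7.6, 5mM MgCl2, 0.01% Tween-20, then Kinase-Glo Plus luminescence was read.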

[7] = biological target: phosphoglycerate mutase (Leishmania major) (UniProt Q4Q090); experiment: qHTS Validation Assay to Find Inhibitors of Phosphoglycerate Mutase (AID 504548); settings: Potency: inhibition qHTS;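 further: end-point luminescence from Kinase-GloPlus after the PGAM reaction; series mostly up to about 58 µM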
Chain of phosphoglycerate mutase (Leishmania major) (Q4Q090 1-553): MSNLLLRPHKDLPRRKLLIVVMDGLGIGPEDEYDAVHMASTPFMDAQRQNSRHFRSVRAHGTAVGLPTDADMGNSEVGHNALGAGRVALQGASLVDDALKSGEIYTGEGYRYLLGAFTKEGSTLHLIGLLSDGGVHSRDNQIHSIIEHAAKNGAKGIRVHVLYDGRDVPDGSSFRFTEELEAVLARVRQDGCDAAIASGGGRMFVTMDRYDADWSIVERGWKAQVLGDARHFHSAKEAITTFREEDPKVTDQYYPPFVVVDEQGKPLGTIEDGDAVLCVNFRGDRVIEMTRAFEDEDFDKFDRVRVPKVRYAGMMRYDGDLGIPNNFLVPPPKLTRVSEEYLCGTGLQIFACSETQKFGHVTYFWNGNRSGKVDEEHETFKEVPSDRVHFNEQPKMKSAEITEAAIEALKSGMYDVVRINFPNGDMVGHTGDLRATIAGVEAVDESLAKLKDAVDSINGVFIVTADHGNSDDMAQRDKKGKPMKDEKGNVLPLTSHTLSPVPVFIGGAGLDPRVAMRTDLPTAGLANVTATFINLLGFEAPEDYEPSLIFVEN
How it was run: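 Inhibition of L. major PGAM was assessed by Kinase-GloPlus luminescence following a 45-minute room-temperature reaction with enzyme at 1.25nM final.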

[8] = biological target: Ubiquitin carboxyl-terminal hydrolase 1 (Homo sapiens) (UniProt O94782); experiment: Inhibitors of USP1/UAF1: Pilot qHTS (AID 504865);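 further: rhodamine fluorescence freed from ubiquitin-rhodamine substrate followed over time; top concentration of the series differs between compounds; nearly all actives have a fitted effect of over 35% in size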
Chain of Ubiquitin carboxyl-terminal hydrolase 1 (Homo sapiens) (O94782 whole entry, looked up): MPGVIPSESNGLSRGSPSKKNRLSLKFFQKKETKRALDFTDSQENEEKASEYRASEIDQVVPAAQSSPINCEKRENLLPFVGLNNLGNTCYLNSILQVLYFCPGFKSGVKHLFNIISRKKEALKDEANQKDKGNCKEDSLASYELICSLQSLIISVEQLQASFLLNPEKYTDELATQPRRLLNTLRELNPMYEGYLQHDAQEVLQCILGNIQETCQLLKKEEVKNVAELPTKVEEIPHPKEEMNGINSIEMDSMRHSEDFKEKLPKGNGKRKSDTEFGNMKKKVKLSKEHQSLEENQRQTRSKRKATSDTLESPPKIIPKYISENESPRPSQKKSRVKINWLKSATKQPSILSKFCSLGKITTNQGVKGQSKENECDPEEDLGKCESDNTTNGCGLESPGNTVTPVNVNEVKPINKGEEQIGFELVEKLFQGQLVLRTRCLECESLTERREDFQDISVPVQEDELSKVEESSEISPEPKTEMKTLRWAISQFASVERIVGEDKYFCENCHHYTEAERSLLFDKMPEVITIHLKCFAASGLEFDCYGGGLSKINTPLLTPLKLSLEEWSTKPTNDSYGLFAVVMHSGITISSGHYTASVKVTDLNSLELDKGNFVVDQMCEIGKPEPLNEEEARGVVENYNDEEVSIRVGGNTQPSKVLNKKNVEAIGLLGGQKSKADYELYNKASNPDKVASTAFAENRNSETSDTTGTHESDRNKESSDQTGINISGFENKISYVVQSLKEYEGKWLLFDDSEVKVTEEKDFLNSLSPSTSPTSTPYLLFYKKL
How it was run: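 USP1/UAF1 complex at 1 nM preincubated 15 min at room temperature with compound, then Ub-Rho substrate added at 150 nM final. Fluorescence (480/540 nm) read kinetically in 50 mM HEPES pH 7.8, 0.5 mM EDTA, 1 mM TCEP, 0.1 mg/ml BSA, 0.01% Tween-20.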

[9] = qHTS for Inhibitors of ATXN expression: Validation of Cytotoxic Assay (AID 588349);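 further: cells exposed to compound for 72 hr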
How it was run: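 HEK293, compound dose series, 72 hr / 37 degrees C; viability via CellTiter Glo (intracellular ATP).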

[10] = qHTS for Inhibitors of ATXN expression: Validation (AID 588378); further: series mostly up to about 57 µM; nearly all actives have a fitted effect of over 75% in size
How it was run: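 HEK293 cells carrying ATXN2-firefly luciferase reporter, treated with compound 24 h at 37 °C. Viability read first by CellTiter-Fluor (405/525 nm), then reporter expression by Bright-Glo luminescence; controls were a known ATXN2 expression inhibitor and a luciferase inhibitor.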

[11] = biological target: DNA dC->dU-editing enzyme APOBEC-3G (Homo sapiens) (UniProt Q9HC16); experiment: qHTS for inhibitors of Vif-A3G interactions: Validation (AID 588379)
Chain of DNA dC->dU-editing enzyme APOBEC-3G (Homo sapiens) (Q9HC16 whole entry, looked up): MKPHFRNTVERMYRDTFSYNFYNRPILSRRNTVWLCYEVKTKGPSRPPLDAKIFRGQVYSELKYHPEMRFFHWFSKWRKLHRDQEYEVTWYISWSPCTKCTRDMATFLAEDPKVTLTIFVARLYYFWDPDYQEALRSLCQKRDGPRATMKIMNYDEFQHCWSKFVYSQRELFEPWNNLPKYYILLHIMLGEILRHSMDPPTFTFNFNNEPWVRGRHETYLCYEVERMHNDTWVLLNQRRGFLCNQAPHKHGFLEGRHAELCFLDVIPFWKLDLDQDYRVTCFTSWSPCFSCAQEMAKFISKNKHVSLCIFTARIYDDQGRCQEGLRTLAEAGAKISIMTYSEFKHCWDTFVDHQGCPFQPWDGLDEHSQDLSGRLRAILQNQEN
How it was run: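 HeLa cells stably expressing Vif and A3G-eYFP, 700 cells/well, incubated overnight at 37 deg C, then exposed to compound overnight at 37 deg C. Inhibition of Vif-mediated degradation read as increased yellow fluorescence (Ex 488/Em 500-530) by laser-scanning cytometry.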

SMILES | Potency [1] | viability change [1] | outcome [2] | Potency [3] | Potency [4] | Potency [5] | Potency [6] | Potency [7] | Potency [8] | Potency [9] | Potency [10] | Potency [11]
C[C@@]1(C2CCCC2)Cc2cc(OCC(=O)O)c(Cl)c(Cl)c2C1=O | inactive | -4.41% | inactive | inactive | inactive | inactive | inactive | inactive | inactive | inactive | inactive | –
C#CCn1c(=O)c2c(ncn2C)n(C)c1=O | inactive | 4.85% | inactive | inactive | inactive | inactive | inactive | inactive | inactive | inactive | inactive | –
N[C@H]1CONC1=O | inactive | 1.32% | inactive | inactive | inactive | inactive | inactive | inactive | inactive | inactive | inactive | –
OC[C@H]1NC[C@@H](O)[C@@H]1O | inactive | 4.02% | inactive | inactive | inactive | inactive | inactive | inactive | inactive | inactive | inactive | –
CCCCC[C@H](CC(=O)NO)C(=O)N[C@H](C(=O)N1CCC[C@H]1CO)C(C)C | 16.4 µM (active) | 2.77% | inactive | inactive | inactive | inactive | inactive | inactive | inactive | – | – | –
NC1CONC1=O (stereo not given) | inactive | 2.91% | inactive | inactive | inactive | inactive | inactive | inactive | inactive | inactive | inactive | –
OC[C@H]1O[C@@H](n2cnc3cncnc32)[C@H](O)[C@@H]1O | inactive | 10.1% | inactive | inactive | inactive | inactive | inactive | inactive | inactive | inactive | inactive | –
NC(=O)CNCCC(c1ccccc1)c1ccccc1 | inactive | 12.7% | inactive | inactive | inactive | inactive | inactive | inactive | inactive | inactive | inactive | –
C[C@@H](NCCc1ccc(O)cc1)[C@@H](O)c1ccc(O)cc1 | inactive | 9.14% | inactive | inactive | inactive | inactive | inactive | inactive | inactive | inactive | inactive | –
COc1cc(CC(=O)O)ccc1O | inactive | 3.47% | inactive | inactive | inactive | inactive | inactive | inactive | inactive | inactive | – | –
NC1(C(=O)O)CC1 | inactive | 4.01% | inactive | inactive | inactive | inactive | inactive | inactive | inactive | inactive | – | –
CCC(=O)N1CCN(C(=O)c2ccccc2)CC1 | inactive | 1.55% | inactive | inactive | inactive | inactive | inactive | inactive | inactive | inactive | inactive | –
COc1ccccc1N1CCN(CCCNc2c(C)c(=O)n(C)c(=O)n2C)CC1 | inactive | 3.58% | inactive | inactive | inactive | inactive | inactive | inactive | inactive | inactive | – | –
NC(C(=O)N[C@@H]1C(=O)N2C(C(=O)O)=C(Cl)CS[C@H]12)c1ccccc1 (stereo not given in full) | inactive | 1.5% | inactive | inactive | inactive | inactive | inactive | inactive | inactive | inactive | – | –
OCC1NCC(O)C(O)C1O (stereo not given) | inactive | -2.29% | inactive | inactive | inactive | inactive | inactive | inactive | inactive | inactive | inactive | –
O=C(c1ccc2c(c1)OCCO2)N1CCCCC1 | inactive | 1.66% | inactive | inactive | inactive | inactive | inactive | inactive | inactive | inactive | inactive | –
N[C@@H](CS(=O)O)C(=O)O | inactive | -0.201% | inactive | inactive | inactive | inactive | inactive | inactive | inactive | inactive | inactive | inactive
N=C(N)SCCN | inactive | 0.333% | inactive | inactive | inactive | inactive | inactive | inactive | inactive | inactive | inactive | inactive
O=C(O)C1=CCCN(CCON=C(c2ccccc2)c2ccccc2)C1 | inactive | 4.51% | inactive | inactive | inactive | inactive | inactive | inactive | inactive | inactive | – | inactive
NC/C=C\C(=O)O | inactive | -0.476% | inactive | inactive | inactive | inactive | inactive | inactive | inactive | inactive | inactive | inactive
c1ccc2c(c1)CC(N1CCN(c3cccc4c3OCCO4)CC1)C2 | inactive | 3.52% | inactive | inactive | inactive | inactive | inactive | inactive | inactive | inactive | inactive | –
CCN(c1nc(N)c(C(=O)N=C(N)N)nc1Cl)C(C)C | inactive | -6.66% | inactive | inactive | inactive | inactive | inactive | inactive | inactive | inactive | inactive | –
Nc1ncnc2c1ncn2C1CCCC1 | inactive | 4.78% | inactive | inactive | inactive | inactive | inactive | inactive | inactive | inactive | inactive | –
